# Source: PubChem BioAssay
# Values without a mark were called inactive. The source made the active and inactive calls. No rule for the calls is given here.
# Biological target: L-lactate dehydrogenase (Plasmodium falciparum (isolate CDC / Honduras)) (UniProt Q27743)
# Assay: PfLDH activity inhibition – cell lysate, 3D7 strain, counter-screen for P. falciparum growth inhibition project (AID 2304);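 also: 0% = vehicle and 100% = reference inhibitor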
# Details: P. falciparum 3D7 crude extract, LDH APAD/NBT absorbance; at 2 µM; stronger effect = higher value
# Chain of L-lactate dehydrogenase (Plasmodium falciparum (isolate CDC / Honduras)) (Q27743 whole entry, looked up): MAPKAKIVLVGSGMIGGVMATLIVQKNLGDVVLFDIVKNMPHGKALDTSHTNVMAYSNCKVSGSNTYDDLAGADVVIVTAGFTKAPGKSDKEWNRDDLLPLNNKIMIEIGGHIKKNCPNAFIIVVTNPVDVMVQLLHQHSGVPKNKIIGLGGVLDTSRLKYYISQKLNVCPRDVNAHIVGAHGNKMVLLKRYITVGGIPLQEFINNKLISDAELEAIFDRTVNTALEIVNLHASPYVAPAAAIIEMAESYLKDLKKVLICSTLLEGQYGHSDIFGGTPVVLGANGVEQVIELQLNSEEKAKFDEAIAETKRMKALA
row,SMILES,inhibition [%]
1,Cn1c(NCc2cc(F)cc3c2OCOC3)nc2cc(Nc3ccnc(Nc4cccc(CS(C)(=O)=O)c4)n3)ccc21,-1
2,CC(=O)c1c[nH]c(C(=O)Nc2ccc(-c3cn4ccccc4n3)cc2)c1,4
3,C=C1N(C)c2cc([N+](=O)[O-])c(N)cc2C1(C)C,-2
4,CC(C)CCn1c(Sc2ccc(C#N)c([N+](=O)[O-])c2)nnc1-c1ccccc1Cl,3

# Tested on: not listed separately
# Assay: inhibition of 3D7 malaria parasite growth – strain 3D7 (AID 2306);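 also: 0% = DMSO wells and 100% = chloroquine plus artemisinin control wells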
# Details: P. falciparum 3D7 erythrocytic growth, LDH absorbance, 72 h; at 2 µM; stronger effect = higher value
row,SMILES,growth inhibition
1,O=C(Nc1ccc(-c2nc3ccccc3[nH]2)cc1)c1ccc(S(=O)(=O)N2CCc3ccccc32)cc1,102% (active)
2,CCCCNCc1ccc(-c2nc(CN(Cc3ccc(Cl)c(Cl)c3)S(=O)(=O)c3ccc(NC(C)=O)cc3)cs2)cc1,96% (active)
3,CCCCCCCN1CC[C@@H](CCCc2ccnc3ccc(OCC4CCCNC4)cc23)[C@@H](CC)C1 (some centres not stated),98% (active)
4,COc1ccc(NC(=O)NC2CCN(c3ccnc4cc(Cl)ccc34)C2)cc1 (configuration not stated),101% (active)
5,CCOc1ccc2c(NN=Cc3cc(OC)c(OC)cc3OC)cc(C)nc2c1,101% (active)
6,CCc1cc(NC2CCN(C)CC2)nc(Nc2ccc(C)cc2)n1,95% (active)
7,O=C(CCC1CCCC1)N(Cc1ccc(-c2ccc(CNCCc3ccccc3)cc2)cc1)C1CCCNC1 (configuration not stated),90% (active)
8,Cc1cc(C(=O)Nc2ccc3c(c2)CCN3C2CCN(Cc3cc(F)cc(F)c3F)C2)no1 (configuration not stated),95% (active)
9,CC(C)C(C(=O)Nc1ccc(S(=O)(=O)N(C)C)cc1)c1ccc(Cl)cc1 (configuration not stated),100% (active)
10,CCCC1N=C(N)N=C(N)N1c1ccc(OC)cc1 (configuration not stated),96% (active)
11,CSc1cccc(NC(=O)c2cc3ccccc3oc2=O)c1,92% (active)
12,CCc1c[nH]c2c(N3CCCCS3(=O)=O)cc(C(=O)N[C@@H](Cc3ccccc3)[C@H](O)CNCc3cccc(OC)c3)cc12,86% (active)
13,CCn1c(-c2nonc2N)nc2c(C#CC(C)(C)O)ncc(OCCNCCc3ccc(OC)cc3)c21,91% (active)
14,O=C(CCc1nc2c(cnn2-c2ccccc2)c(=O)[nH]1)NC1CCSc2ccccc21 (configuration not stated),95% (active)
15,CCOC(=O)c1ccc(NC(=O)N(Cc2ccc(-c3cccc(CN4CCNCC4)c3)cc2)C2CCN(Cc3ccccc3)CC2)cc1,100% (active)
16,COc1ccc(O)c(C(=O)c2cc(C(=O)NCCc3ccccc3)c(=O)n(CCc3ccccc3)c2)c1,97% (active)
17,Cc1nn(CC(O)Cn2c3ccc(Br)cc3c3cc(Br)ccc32)c(C)c1Br (configuration not stated),98% (active)

row,SMILES,growth inhibition
1,NC1CCN(c2nc(NCCCc3ccc(O)cc3)nc(NCc3cccc4ccccc34)n2)CC1,102% (active)
2,Cn1nccc1C(=O)NCCNCc1cccc(-c2ccc(-c3nc4ccccc4[nH]3)s2)c1,100% (active)
3,O=C(NC(Cc1ccccc1)C(=O)O)c1cc(=O)c2ccccc2o1 (configuration not stated),99% (active)
4,COc1cc(NC(=O)N2CCOC(CCN3CCC(c4ccccc4)CC3)(c3ccc(Cl)c(Cl)c3)C2)cc(OC)c1 (configuration not stated),93% (active)
5,CN(C)CCOc1ccc2c(c1)CN(C)CC2c1ccccc1 (configuration not stated),91% (active)
6,CC(Cl)=CCc1c(C)[nH]c2c(ccc3ccccc32)c1=O,96% (active)
7,COc1ccc2ncc(F)c(CCN3CC[C@@H](CNCc4nc5c(cc4C)SCC(=O)N5)C3)c2n1,91% (active)
8,CC1(C)[C@H]2CC[C@@H](CNc3nc(NCC(=O)Nc4ccc5ccccc5c4)nc(N4CCC(N5CCCC5)CC4)n3)[C@@H]1C2,93% (active)
9,CCNc1cc(C(=O)N[C@@H](Cc2cccc(F)c2)[C@H](O)CNC(C)CCCC(C)C)cc(N2CCCCS2(=O)=O)c1 (some centres not stated),98% (active)
10,C[C@@H]1CN(C(c2cccc(O)c2)c2cccc(C(=O)N(C)c3cccc(F)c3)c2)[C@@H](C)CN1C(c1cccc(O)c1)c1cccc(C(=O)N(C)c2cccc(F)c2)c1 (some centres not stated),91% (active)
11,O=C(NCCCCCN1CCC(c2c[nH]c3ccccc23)C1)Nc1ccc(Cl)c(Cl)c1 (configuration not stated),95% (active)
12,CC(Cc1ccc(OCCN2CCN(c3ccc(Cl)cc3)CC2)cc1)NCC(O)c1cccc(C(F)(F)F)c1 (configuration not stated),99% (active)
13,COc1ccc2c(c1)ncn2-c1cc(OCc2ccncc2Br)c(C(N)=O)s1,95% (active)
14,CC(C)N1CCN(CCCCNc2c3ccccc3nc3ccccc23)CC1,100% (active)
15,N#Cc1ccc2c(c1)CCN(CCC1CCC(NC(=O)c3cc4ccc(Br)cc4[nH]3)CC1)C2 (configuration not stated),103% (active)
16,COc1ccccc1CNc1nc(Nc2ccccc2C)nc2ccccc12,101% (active)
